# Assay results reported in a collection of fitness landscapes (doi:10.1038/s41467-024-54723-y).
# In all, about 18,000 sequences were measured (“TetR repression strength (sort-seq, GFP reporter)”: median about 0.23, highest 2% from about 0.68 on). For the sample, the highest values were picked, then their nearest neighbours and some sequences at random.
# Target: TetR (class B, Tn10) (UniProt P04483)
# Assay: TetR repression strength (sort-seq, GFP reporter) (relative to tetO2 = 1); higher = stronger repression
# Conditions: E. coli
# In short: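 In LB with 50 µg/mL chloramphenicol, E. coli SIG10-MAX holding a low-copy library with eight randomized operator positions between a constitutive promoter and sfGFP, plus constitutive TetR, grew for 5 h at 37 °C. FACS then sorted 10^6 cells into 13 fluorescence bins for Illumina sequencing of each bin. Repression strength equals the top bin index plus one less the read-weighted mean bin, normalized to the unaltered operator. Values from three independent transformations were averaged when reads were ≥30 in every replicate and the CV was ≤0.5.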
# TetR (class B, Tn10), sequence (P04483 whole entry): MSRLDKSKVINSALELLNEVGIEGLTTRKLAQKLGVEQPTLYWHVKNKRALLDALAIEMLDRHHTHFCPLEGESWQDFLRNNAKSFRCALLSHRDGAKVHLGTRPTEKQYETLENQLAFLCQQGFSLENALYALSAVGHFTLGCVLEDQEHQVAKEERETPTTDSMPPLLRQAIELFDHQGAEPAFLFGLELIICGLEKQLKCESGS
row,Sequence,TetR repression strength
1,TCCCTATCAGTGGTCGAGA,0.532
2,TCCCAACAAGTGAGTGAGA,0.42
3,TCCCAAGCAGTGAAAGAGA,0.367
4,TCCCGTGCAGTAATCGAGA,0.749
5,TCCCATAGAGTGCGTGAGA,0.18
6,TCCCCAAGAGTTATAGAGA,0.281
7,TCCCTCGTAGTCTGAGAGA,1.03
8,TCCCATATAGTTTGGGAGA,0.175
9,TCCCTATCAGTGGTAGAGA,1.01
10,TCCCTGTGAGTCGCAGAGA,0.172
11,TCCCACGGAGTGTGGGAGA,0.15
12,TCCCTATAAGTCAGTGAGA,0.427
13,TCCCGATAAGTGGCTGAGA,0.523
14,TCCCGCTCAGTACGCGAGA,0.104
15,TCCCTATCAGTGACGGAGA,0.472
16,TCCCTTAAAGTCTACGAGA,0.771
17,TCCCAAGAAGTTGCGGAGA,0.21
18,TCCCGTCAAGTAATAGAGA,0.331
19,TCCCAGGCAGTAGGCGAGA,0.205
20,TCCCTATGAGTAGTGGAGA,0.707
21,TCCCAAACAGTTTGTGAGA,0.0981
22,TCCCACTCAGTTATAGAGA,0.661
23,TCCCGAGCAGTGATTGAGA,0.701

row,Sequence,TetR repression strength
1,TCCCCTGTAGTTGTCGAGA,0.123
2,TCCCCCTGAGTAGGCGAGA,0.179
3,TCCCGGACAGTTGGGGAGA,0.922
4,TCCCGTCAAGTGGTTGAGA,0.152
5,TCCCTCAGAGTGTTAGAGA,0.248
6,TCCCTGTGAGTTGGGGAGA,0.189
7,TCCCTGTAAGTTGATGAGA,0.236
8,TCCCCAGCAGTGGGCGAGA,0.125
9,TCCCTATCAGTGTAGGAGA,0.484
10,TCCCGCGCAGTGACCGAGA,0.219
11,TCCCGTAGAGTCGATGAGA,0.715
12,TCCCGTTCAGTACGCGAGA,0.912
13,TCCCACTTAGTGCGAGAGA,0.0746
14,TCCCCGAAAGTACAGGAGA,0.259
15,TCCCTATTAGTAGTGGAGA,0.683
16,TCCCTATAAGTGAGTGAGA,0.693
17,TCCCTTGCAGTATGAGAGA,0.157
18,TCCCTAAGAGTGGGCGAGA,0.157
19,TCCCCGTGAGTTGGAGAGA,0.319
20,TCCCTATTAGTAATTGAGA,0.416
21,TCCCTATCAGTGTTCGAGA,0.777
22,TCCCTTCTAGTTTTTGAGA,0.415
23,TCCCGCGAAGTCAGAGAGA,0.382

row,Sequence,TetR repression strength
1,TCCCTTGCAGTTATAGAGA,0.461
2,TCCCCATTAGTATTCGAGA,0.24
3,TCCCATAAAGTTCATGAGA,0.36
4,TCCCAAATAGTGCTTGAGA,0
5,TCCCGTCGAGTTCCGGAGA,0.977
6,TCCCAAAAAGTTCCGGAGA,0.0327
7,TCCCGCGCAGTCAGTGAGA,0.415
8,TCCCGGGCAGTCCTCGAGA,0.909
9,TCCCCCCAAGTTGATGAGA,0.369
10,TCCCGTGTAGTAAGTGAGA,0.313
11,TCCCTACTAGTTACAGAGA,0.0592
12,TCCCTTGAAGTGGGTGAGA,0.165
13,TCCCTTCTAGTTGCTGAGA,0.73
14,TCCCGAGAAGTGCAGGAGA,0.173
15,TCCCCGAGAGTGCCAGAGA,0.411
16,TCCCTTTCAGTCATCGAGA,0.53
17,TCCCTAGAAGTACTAGAGA,0.152
18,TCCCGAGTAGTGGCTGAGA,0.311
19,TCCCGTTCAGTGAACGAGA,0.617
20,TCCCTATTAGTGGTGGAGA,0.0415
21,TCCCGAGAAGTGATAGAGA,0.425
22,TCCCGGGGAGTGACTGAGA,0.143
23,TCCCTATGAGTGTGAGAGA,0.252

row,Sequence,TetR repression strength
1,TCCCGGACAGTTTGGGAGA,0.473
2,TCCCGATGAGTGCTCGAGA,0.361
3,TCCCGTTCAGTCTCAGAGA,0.307
4,TCCCATCTAGTATCTGAGA,0.199
5,TCCCTGTCAGTTGGCGAGA,0.874
6,TCCCCAAAAGTTTGTGAGA,0.0341
7,TCCCATCTAGTCCGTGAGA,0.174
8,TCCCTTGAAGTCAGTGAGA,0.236
9,TCCCGACAAGTGATAGAGA,0.642
10,TCCCTCTAAGTAATAGAGA,0.472
11,TCCCCTATAGTATAGGAGA,0.0691
12,TCCCTAGCAGTGATAGAGA,0.858
13,TCCCGTAGAGTATACGAGA,0.126
14,TCCCTTATAGTCGCGGAGA,0.142
15,TCCCCGGGAGTATCAGAGA,0.332
16,TCCCCCTAAGTTATAGAGA,0.525
17,TCCCCACTAGTGAAGGAGA,0.203
18,TCCCGAGCAGTGGCAGAGA,0.286
19,TCCCTTTGAGTGCATGAGA,0.403
20,TCCCGGACAGTCATCGAGA,0.216
21,TCCCAGGCAGTGGGGGAGA,0.193
22,TCCCGCTCAGTGTCAGAGA,0.244
23,TCCCGAGGAGTACGAGAGA,0.222

row,Sequence,TetR repression strength
1,TCCCACTGAGTTGGAGAGA,0.16
2,TCCCTTGTAGTCATGGAGA,0.687
3,TCCCCGTAAGTGAGAGAGA,0.149
4,TCCCTTTGAGTGATTGAGA,0.263
5,TCCCAAGGAGTGGGCGAGA,0.231
6,TCCCATAGAGTACTGGAGA,0.169
7,TCCCACCCAGTCAATGAGA,0.783
8,TCCCTGAGAGTCGAAGAGA,1.18
9,TCCCACGAAGTGCCTGAGA,0.486
10,TCCCCACGAGTGAGGGAGA,0.217
11,TCCCGTGTAGTGATCGAGA,0.209
12,TCCCTATCAGTTACGGAGA,0.484
13,TCCCAGTGAGTCGCAGAGA,0.0941
14,TCCCCCGCAGTGCATGAGA,0.385
15,TCCCTGTTAGTGTGTGAGA,0.138
16,TCCCTATCAGTGATAGAGA,1
17,TCCCAGTCAGTGAAAGAGA,0.62
18,TCCCGTCAAGTACCCGAGA,0.325
19,TCCCTTCTAGTCCGTGAGA,0.468
20,TCCCGGACAGTCGACGAGA,0.0556
21,TCCCTGTAAGTTGACGAGA,0.1
22,TCCCGTGCAGTGATAGAGA,0.647
23,TCCCGGATAGTGACCGAGA,0.131

row,Sequence,TetR repression strength
1,TCCCATTGAGTCCTAGAGA,0.304
2,TCCCCAAAAGTGGGGGAGA,0.196
3,TCCCTATTAGTGTGTGAGA,0.219
4,TCCCTATCAGTAACTGAGA,0.474
5,TCCCGCTCAGTGATAGAGA,0.742
6,TCCCTTTCAGTGATAGAGA,0.785
7,TCCCAGTCAGTCCCAGAGA,0.365
8,TCCCCGGAAGTTGCGGAGA,0.0399
9,TCCCTCTCAGTGATAGAGA,0.866
10,TCCCCTAGAGTCCGCGAGA,0.332
11,TCCCCCACAGTAAGAGAGA,0.158
12,TCCCGGTGAGTGAAAGAGA,0.347
13,TCCCACGGAGTCGCGGAGA,0.172
14,TCCCGTTAAGTGCTAGAGA,0.685
15,TCCCGCTCAGTGACAGAGA,0.715
16,TCCCCATAAGTGATTGAGA,0.42
17,TCCCAGGGAGTAGGGGAGA,0.204
18,TCCCGCTGAGTGATAGAGA,0.483
19,TCCCTATCAGTCCCGGAGA,0.4
20,TCCCGGTAAGTGAAGGAGA,0.14
